The supplement of paper PMC11219838
Unmarked numbers belong to inactive results.

These molecules were tested on Caenorhabditis elegans L1 (N2) (assay: survival and reproduction score of C. elegans L1 (0: 0-10 living worms, 1: 11-20, 2: 21-50, 3: >50, 4: overgrown) (score 0-4); higher = more worms, less nematicidal, active = 1 or less; extreme values may be limits of the assay). Settings: 60 µM; 6 days; temperature: 20 °C.
Procedure: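 DODA library (846 commercial 1,3,4- and 1,2,4-oxadiazole compounds plus commercial nematicide controls) screened at a single dose of 60 µM (0.6% DMSO) in 96-well plates, two biological replicates. Read-outs: C. elegans N2 L1 survival/reproduction score at day 6, 20 °C (0: 0-10 worms, 1: 11-20, 2: 21-50, 3: >50, 4: overgrown/starved). C. elegans daf-2 dauer, D. dipsaci and M. hapla J2 mobility at day 5, 20 °C, and P. penetrans mobility at day 5, 20 °C, each relative to DMSO controls. M. hapla egg hatching at day 12, 25 °C, relative to the mean of 8 DMSO wells on the same plate.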

Row | SMILES | survival and reproduction score
1 | CCN(CC)C(=O)CSc1nnc(-c2ccc(Cl)cc2Cl)o1 | 4
2 | Cc1ccc(C(=O)CSc2nnc(-c3ccccc3)o2)cc1 | 4
3 | Clc1ccccc1OCc1nc(-c2ccccn2)no1 | 4
4 | COc1ccc(-c2nc(C3CCCCC3)no2)cc1 | 4
5 | Fc1ccc(-c2nc(-c3ccc4c(c3)OCO4)no2)cc1 | 4
6 | O=C(CSc1nnc(-c2ccco2)o1)NC1CCCCC1 | 4
7 | COc1ccc(-c2noc(-c3cccc(F)c3)n2)cc1 | 4
8 | Cc1cccc(-c2noc(-c3ccc(F)cc3)n2)c1 | 2
9 | Cc1cccc(-c2noc(COc3cc(C)ccc3C)n2)c1 | 2
10 | COc1ccc(-c2noc(COc3ccc(C(C)(C)C)cc3Br)n2)cc1 | 4
11 | Cc1cc(OCc2nc(-c3ccncc3)no2)ccc1Br | 4
12 | Cc1ccc(-c2noc(-c3ccccc3OCC(N)=O)n2)cc1 | 4
13 | O=C(CSc1nnc(-c2ccccc2Cl)o1)c1ccc2c(c1)CCCC2 | 4
14 | Cc1cc(C)c(NC(=O)CSc2nnc(-c3ccc(Br)cc3)o2)c(C)c1 | 4
15 | CCOC(=O)c1sc(NC(=O)CSc2nnc(-c3ccc(Cl)cc3)o2)c(C(=O)OCC)c1C | 4
16 | Cc1cc(OCc2nc(-c3ccccn3)no2)ccc1Br | 4
17 | CCOc1ccccc1-c1nnc(SCC(=O)Nc2nccs2)o1 | 4
18 | COc1ccccc1NC(=O)CSc1nnc(-c2ccc(Cl)cc2)o1 | 4
19 | O=C(CSc1nnc(-c2cccc(Cl)c2)o1)NC1CCCCC1 | 4
20 | O=C(CSc1nnc(-c2cc3ccccc3o2)o1)NC1CC1 | 4

Row | SMILES | survival and reproduction score
21 | Clc1cc(Br)ccc1OCc1nc(-c2cccnc2)no1 | 4
22 | O=C(CSc1nnc(-c2cccc3ccccc23)o1)Nc1cccc(F)c1 | 4
23 | Fc1ccccc1-c1nc(-c2ccc(Cl)cc2)no1 | 1 (active)
24 | N#Cc1ccc(CSc2nnc(-c3ccco3)o2)cc1 | 1.5
25 | Cn1c(SCc2nc(-c3ccccc3)no2)nnc1-c1ccco1 | 0 (active)
26 | Cc1ccc(-c2noc(COc3ccc(Cl)cc3)n2)cc1 | 4
27 | CCOc1ccc(-c2nc(-c3cccnc3)no2)cc1OCC | 4
28 | Cc1cccc(-c2noc(-c3ccc4c(c3)OCO4)n2)c1 | 4
29 | COc1ccccc1NC(=O)CSc1nnc(-c2cccc3ccccc23)o1 | 4
30 | Cc1ccc(OCc2nc(-c3ccc(Cl)cc3)no2)cc1C | 4
31 | O=C(CSc1nnc(-c2ccco2)o1)Nc1cccc(C(F)(F)F)c1 | 4
32 | Cc1ccc(-c2nnc(SCC(=O)Nc3ccccc3)o2)cc1 | 4
33 | c1cc(-c2noc(C34CC5CC(CC(C5)C3)C4)n2)ccn1 | 4
34 | COc1ccccc1-c1nc(-c2ccc(Br)cc2)no1 | 4
35 | Cc1ccc(-c2noc(COc3ccc(C)cc3C)n2)cc1 | 4
36 | CC1CCN(C(=O)CSc2nnc(-c3cccc(Cl)c3)o2)CC1 | 4
37 | Cc1ccc(OCc2nc(-c3ccc(Cl)cc3)no2)c(C)c1 | 4
38 | O=C(CSc1nnc(-c2ccccc2)o1)Nc1ccccc1F | 4
39 | C(=C\c1ccccc1)/CSc1nnc(-c2ccncc2)o1 | 4
40 | NC(=O)COc1ccccc1-c1nc(-c2ccccc2Cl)no1 | 4
